The source made the active and inactive calls. The calls were made as follows: active = hit-call score of the fitted dose curve at least 0.9, where 1 is the maximum; inactive = score below 0.9.
Test: APR_HepG2_NuclearSize_24hr: Apredica 24-hour HepG2 Assay for Nuclear Size (AID 2282907)
Conditions: high-content imaging, actives raise or lower the signal
Outline: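 Nuclear size is measured by fluorescence high-content imaging of Hoechst-labelled HepG2 nuclei after 24 hr of treatment (0.39–200 uM, 0.5% DMSO). Cells are fixed in 3.7% formaldehyde before staining, and DMSO serves as the baseline for bidirectional curve fitting.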

Row | Compound | outcome | AC50
1 | O=C(O)c1ccc2c(c1)nc(C(=O)NC1CCN(C3CC3)CC1)n2Cc1cc(-c2ccc(Cl)s2)on1 | inactive | –
2 | C=CN1CCCC1=O | inactive | –
3 | Nc1ccn([C@@H]2O[C@H](CO)[C@@H](O)[C@@H]2O)c(=O)n1 | – | 39.1 nM (active)
4 | COCc1nnc(-c2ccc[n+]([O-])c2)n1-c1c(Cl)c(Cl)cc2[nH]c(=O)c(=O)[nH]c12 | inactive | –
5 | C=CCc1cc(S(=O)(=O)c2ccc(O)c(CC=C)c2)ccc1O | inactive | –
6 | NC(N)=O | inactive | –
7 | O=c1[nH]cnc2c1ncn2[C@H]1CC[C@@H](CO)O1 | inactive | –
8 | CCCCCCCCCCCCCCO | inactive | –
9 | CCCCC(CC)C(=O)OCCOCCOCCOC(=O)C(CC)CCCC (stereo not drawn) | inactive | –
10 | CC[C@H](C)C(=O)O[C@H]1C[C@H](O)C=C2C=C[C@H](C)[C@H](CC[C@@H](O)C[C@@H](O)CC(=O)O)[C@H]21 | inactive | –
11 | OC[C@H]1O[C@@](CO)(O[C@H]2O[C@H](CO)[C@@H](O)[C@H](O)[C@H]2O)[C@@H](O)[C@@H]1O | inactive | –
12 | c1ccc2c(c1)-c1cccc3c1c-2cc1ccccc13 | inactive | –
13 | CCc1cccc(CC)c1N | inactive | –

Source: PubChem BioAssay (EPA / NIEHS)
